Experimental findings from PubChem BioAssay (NCI) are described below.

Each structure is given as a SMILES string. This is part of a sample that, as a whole, favours compounds with a hit. Of some 83,000 tested, about 20% had one in any assay.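 Step 1: grow cells in 96-well plates. Step 2: add test compound at a single concentration. Step 3: incubate 48 h. Step 4: record percent growth.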 Values without a mark were called inactive. Active and inactive are the calls of the source. The calls were made as follows: active = growth percent below 10; inactive = the rest.

Among the test systems are SK-MEL-2 melanoma; EKVX NSCLC; SN12C renal; UO-31 renal; TK-10 renal; ACHN renal; CAKI-1 renal; A498 renal; CCRF-CEM leukemia; MOLT-4 leukemia.
What all share (assay): NCI-60 one-dose screen, 48 h (100 = growth as untreated, 0 = no growth, -100 = all killed)
What all share (settings): 10 µM unless noted

`CN1CCN(c2ccc(Nc3nc(NCCCNS(=O)(=O)c4ccc(F)cc4)c4sccc4n3)cc2)CC1`: the growth in the assay on SK-MEL-2 melanoma is 107%; in the assay with EKVX NSCLC, 93.5%; with SN12C renal, 82%; in the assay with UO-31 renal, 64.7%; in the assay on TK-10 renal, 140%; in the assay on ACHN renal it was 70.4%. In addition, the growth is 67.6% in the assay on CAKI-1 renal, 128% in the assay on A498 renal, 31.1% with CCRF-CEM leukemia and 21.6% with MOLT-4 leukemia.

Regarding `Cn1c(SCC(=O)c2ccco2)nc2ccccc2c1=O`, the growth in the assay on SK-MEL-2 melanoma was 106%; in the assay with EKVX NSCLC, 55.2%; in the assay on SN12C renal it was 105%; with UO-31 renal, 68.7%; with TK-10 renal, 146%; in the assay with ACHN renal, 101%. The growth was 74.7% in the assay with CAKI-1 renal, 144% in the assay with A498 renal, 98.8% in the assay on CCRF-CEM leukemia and 96% in the assay with MOLT-4 leukemia.

In the case of `Cc1ccc(C)c(NC2=C(Cl)C(=O)c3nc(C)ccc3C2=O)c1`, the growth in the assay on SK-MEL-2 melanoma was -36.2% (active); in the assay with EKVX NSCLC, 1.21% (active); in the assay on SN12C renal it was -81.7% (active); in the assay with UO-31 renal it was -81.4% (active); in the assay on TK-10 renal, 147%; in the assay on ACHN renal, -96.3% (active). The growth in the assay on CAKI-1 renal was 57%; in the assay on A498 renal it was 83.8%; in the assay with CCRF-CEM leukemia, 0.186% (active); with MOLT-4 leukemia, -11% (active).

For `C[C@H]1OCC2(CCN(c3cnc(C(=O)Nc4cc(F)cc5cccnc45)cn3)CC2)[C@H]1N`, the growth was 101% in the assay with SK-MEL-2 melanoma; 77.2% in the assay with EKVX NSCLC; 46.5% in the assay with SN12C renal; 38.9% with UO-31 renal; 82.2% with TK-10 renal; 33.7% in the assay on ACHN renal. Besides, the growth in the assay on CAKI-1 renal is 40.9%; in the assay on A498 renal, 65.2%; with CCRF-CEM leukemia it was 15.6%; with MOLT-4 leukemia, 16.8%.

As for `CCS(=O)(=O)Nc1ccc(C(=O)CC2(O)C(=O)Nc3ccccc32)cc1` (stereo not given), the growth in the assay with SK-MEL-2 melanoma is 113%; in the assay on EKVX NSCLC it was 91.8%; in the assay with SN12C renal it was 97.4%; in the assay on UO-31 renal, 67.7%; with TK-10 renal, 122%; in the assay on ACHN renal, 95.3%. Moreover, the growth is 82.6% in the assay on CAKI-1 renal, 103% in the assay on A498 renal, 99.7% with CCRF-CEM leukemia and 102% in the assay on MOLT-4 leukemia.

Turning to `CC(=O)c1c([Si](C)(C)C)c2cc(C#N)ccn2c1C(=O)c1ccc(Br)cc1`, the growth is 89.4% with SK-MEL-2 melanoma; 86.9% in the assay on EKVX NSCLC; 96.6% in the assay on SN12C renal; 77.2% in the assay on UO-31 renal; 98% with TK-10 renal; 82.1% in the assay with ACHN renal. Also, the growth is 52% in the assay with CAKI-1 renal, 78.9% in the assay on A498 renal, 91.8% in the assay on CCRF-CEM leukemia and 85.3% in the assay with MOLT-4 leukemia.

As for `CCN(CC)S(=O)(=O)c1ccc(-c2nc(C(Cl)Cl)nc3cc(-c4ccc(F)cc4)nn23)cc1`, the growth in the assay with SK-MEL-2 melanoma is 82.3%; in the assay with EKVX NSCLC it was 32%; in the assay with SN12C renal, 67.6%; in the assay with UO-31 renal it was 27.6%; in the assay with TK-10 renal it was 49.9%; with ACHN renal it was 0.483% (active). Further, the growth in the assay on CAKI-1 renal is 12%; in the assay on A498 renal, 56.2%; in the assay on CCRF-CEM leukemia, 73.9%; in the assay on MOLT-4 leukemia it was 56.6%.

Regarding `O=C(NNc1nc2cc(F)cc(F)c2n2cccc12)c1cccnn1`, the growth was 20.8% in the assay with SK-MEL-2 melanoma; 9.18% (active) in the assay with EKVX NSCLC; 18.5% in the assay on SN12C renal; 15.4% in the assay with UO-31 renal; 42.4% with TK-10 renal; 10.3% with ACHN renal. Moreover, the growth with CAKI-1 renal is 12.4%; in the assay with A498 renal, 4.83% (active); with CCRF-CEM leukemia, 6.41% (active); in the assay with MOLT-4 leukemia, 7.32% (active).

In the case of `CCCC[n+]1ccc(SCC(=O)n2ccc3ccccc32)c2ccccc21`, the growth is 99.9% with SK-MEL-2 melanoma; 88.1% in the assay with EKVX NSCLC; 96.5% in the assay on SN12C renal; 76.5% in the assay with UO-31 renal; 141% in the assay on TK-10 renal; 104% with ACHN renal. Moreover, the growth in the assay on CAKI-1 renal was 81.9%; in the assay on A498 renal, 111%; with CCRF-CEM leukemia, 87.3%; in the assay with MOLT-4 leukemia, 83.1%.

Take `CCc1cc(OC(=O)N2CCN(CCC(C)(COC(C)(C)C)COC(C)(C)C)CC2)ccc1Nc1cc(-c2ccc(-n3cccn3)cc2)[nH]n1`: the growth in the assay on SK-MEL-2 melanoma is 102%; with EKVX NSCLC it was 66.1%; in the assay on SN12C renal, 62.1%; in the assay on UO-31 renal, 81.3%; with TK-10 renal, 103%; in the assay with ACHN renal, 81%. Also, the growth in the assay on CAKI-1 renal is 64.9%; in the assay with A498 renal it was 81.2%; in the assay on CCRF-CEM leukemia, 56.7%; in the assay on MOLT-4 leukemia, 52.9%.

Take `O=C(Nc1cccc(C(F)(F)F)c1)N1CCN(c2cc(-c3cn(-c4ccccc4)nc3-c3cccc(O)c3)ccn2)CC1`: the growth with SK-MEL-2 melanoma is 43.7%; in the assay with EKVX NSCLC it was 42%; in the assay on SN12C renal, 49%; with UO-31 renal it was 25.3%; in the assay with TK-10 renal, 63.3%; in the assay with ACHN renal, 39.2%. In addition, the growth is 51.8% in the assay on CAKI-1 renal, 49.4% with A498 renal, 21.5% in the assay on CCRF-CEM leukemia and 18.9% with MOLT-4 leukemia.

Consider `CNC(=O)c1cc(Oc2ccc3c(c2)sc2nc(-c4ccc(N(C)C)cc4)cn23)ccn1`, for which the growth with SK-MEL-2 melanoma is 59.7%; in the assay with EKVX NSCLC, 53.8%; in the assay on SN12C renal, 43%; with UO-31 renal, 33%; in the assay on TK-10 renal, 77.2%; in the assay on ACHN renal, 21.7%. In addition, the growth in the assay on CAKI-1 renal was 32.3%; with A498 renal, 7.34% (active); in the assay on CCRF-CEM leukemia, 9.49% (active); with MOLT-4 leukemia, 15.1%.

Regarding `N#CC1=C2NCCCNc3oc(nc3C#N)Cc3ccccc3CC(=N1)O2`, the growth in the assay with SK-MEL-2 melanoma is 93.9%; in the assay with EKVX NSCLC, 99.5%; in the assay with SN12C renal, 105%; with UO-31 renal it was 72.9%; in the assay with TK-10 renal it was 106%; in the assay with ACHN renal, 87.4%. In addition, the growth in the assay with CAKI-1 renal was 77.3%; with A498 renal it was 95.5%; in the assay with CCRF-CEM leukemia it was 30.4%; in the assay on MOLT-4 leukemia, 84.1%.
